Assay results reported in patent publication US5487994, “Insertion and deletion mutants of FokI restriction endonuclease” (The Johns Hopkins University).

Molecular target: FokI endonuclease wild-type (Flavobacterium okeanokoites, UniProt P14870 P14870:2-579)
Experiment: filter; with poly(dI-dC), 1 mM EDTA, 22 C
Conditions: tags: expressed in E. coli RR1 from pRRSfokIR; label: 32P
Protocol: The filter binding assays were performed in duplicate using *Fok*I or mutant enzymes and the four different synthetic substrates, SEQ ID NO:12, SEQ ID NO:13, hemi-methylated oligonucleotide of SEQ ID NO:12 and hemi-methylated oligonucleotide of SEQ ID NO:13. Nine different concentrations for each of the enzymes were made by serial dilutions ([…], 2000, 667, 222, 74.1, 24.7, 8.23, 2.74 and 0.914 nM). The enzymes were mixed with 40 nM of each labelled substrate along with 50 μg/ml p(dI-dC) and 50 μg/ml BSA in 50 μl of buffer A[10 mM Tris. phosphate (pH 8.0), 7 mM 2-mercaptoethanol, 1 mM EDTA, 50 mM NaCl, and 10% (vol/vol) glycerol]. The samples were incubated at 22° C. for 1 hr and then loaded on to nitrocellulose filters. The filters were washed twice with 0.5 ml of buffer A, dried and counted using the scintillation counter.
Why does the four amino-acid residue insertions enable the mutant enzymes to cleave hemi-methylated DNA and not the larger inserts? The four codon insertions could increase the affinity of the mutants for the hemi-methylated DNA. The binding affinities of wild-type enzyme and both four codon insertion mutants were compared by filter binding assays using the synthetic oligonucleotide substrates (FIGS. 9A, 9B and 9C). The binding affinities were measured in the presence of non-specific DNA, poly dI-dC.

Chain of FokI endonuclease wild-type (P14870 2-579, one chain of several): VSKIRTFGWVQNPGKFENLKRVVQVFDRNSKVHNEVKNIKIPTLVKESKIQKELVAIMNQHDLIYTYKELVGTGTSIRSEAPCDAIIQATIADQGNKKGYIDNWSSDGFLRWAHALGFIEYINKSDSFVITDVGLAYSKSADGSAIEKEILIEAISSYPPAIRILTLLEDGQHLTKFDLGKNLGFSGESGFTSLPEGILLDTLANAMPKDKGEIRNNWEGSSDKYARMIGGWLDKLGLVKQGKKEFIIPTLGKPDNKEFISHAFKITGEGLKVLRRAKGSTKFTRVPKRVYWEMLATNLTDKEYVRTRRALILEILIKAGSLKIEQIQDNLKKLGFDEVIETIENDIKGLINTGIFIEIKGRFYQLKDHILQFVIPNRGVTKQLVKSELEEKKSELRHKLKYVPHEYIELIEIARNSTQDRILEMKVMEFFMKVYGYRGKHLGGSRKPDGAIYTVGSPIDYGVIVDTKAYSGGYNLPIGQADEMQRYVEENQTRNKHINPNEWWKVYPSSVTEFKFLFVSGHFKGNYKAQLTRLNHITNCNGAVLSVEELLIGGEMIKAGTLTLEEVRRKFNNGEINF

| Binder | binding signal |
| --- | --- |
| hemi-methylated substrate (GGATG strand) (dsDNA, N6-methyladenine in GGATG strand of FokI site) DNA 1: CTAGAGTCAGAATTCGAAGACTTGCCGGATGATCTGCAGGCCAGCTGTGGCGTCTAAATTGA DNA 2: AGCTTCAATTTAGACGCCACAGCTGGCCTGCAGATCATCCGGCAAGTCTTCGAATTCTGACT | ~100 fold less efficient than unmethylated |
| fully methylated substrate (dsDNA, N6-methyladenine in both strands of FokI site) DNA 1: CTAGAGTCAGAATTCGAAGACTTGCCGGATGATCTGCAGGCCAGCTGTGGCGTCTAAATTGA DNA 2: AGCTTCAATTTAGACGCCACAGCTGGCCTGCAGATCATCCGGCAAGTCTTCGAATTCTGACT | ~100 fold less efficient than unmethylated |
| hemi-methylated substrate (CATCC strand) (dsDNA, N6-methyladenine in CATCC strand of FokI site) DNA 1: CTAGAGTCAGAATTCGAAGACTTGCCGGATGATCTGCAGGCCAGCTGTGGCGTCTAAATTGA DNA 2: AGCTTCAATTTAGACGCCACAGCTGGCCTGCAGATCATCCGGCAAGTCTTCGAATTCTGACT | ~100 fold less efficient than unmethylated |
